Hit rate of the full screen: of about 5,500 compounds, about 2,000 (36%) were called active. Another 18% or so got no clear call; they are omitted. Cut-off read from the data, not from the text of the source: active = normalized growth mostly below about 0.91 (no sharp cut-off); inconclusive = no clear call, values can overlap the other calls; inactive = mostly above about 0.92. Some of the results follow.
Assay: chemical genetic growth profiling, strain panel (AID 1159580);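 note: tested at 20 µM; growth read once vehicle control cultures reached saturation at 30 °C; 1 = growth at the plate median or of vehicle wells; lower values mean less growth of the strain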
Settings: growth OD
[1] = S. cerevisiae deletion strains, locus YAL040C, strain CLN3, stronger effect = lower value
[2] = S. cerevisiae deletion strains, locus YER002W, strain NOP16, stronger effect = lower value
[3] = S. cerevisiae deletion strains, locus YMR307W, strain GAS1, stronger effect = lower value
[4] = S. cerevisiae deletion strains, locus YNL128W, strain TEP1, stronger effect = lower value
[5] = S. cerevisiae deletion strains, locus YNL175C, strain NOP13, stronger effect = lower value
[6] = S. cerevisiae deletion strains, locus YNL197C, strain WHI3, stronger effect = lower value
[7] = S. cerevisiae deletion strains, locus YNL224C, strain SQS1, stronger effect = lower value
[8] = S. cerevisiae deletion strains, locus YOR083W, strain WHI5 (second series), stronger effect = lower value
[9] = S. cerevisiae deletion strains, locus YPL055C, strain LGE1, stronger effect = lower value
[10] = S. cerevisiae deletion strains, locus YDR150W, strain NUM1, stronger effect = lower value
[11] = S. cerevisiae deletion strains, locus YJR075W, strain HOC1, stronger effect = lower value
[12] = S. cerevisiae deletion strains, locus YNL153C, strain GIM3, stronger effect = lower value
[13] = S. cerevisiae deletion strains, locus YPL241C, strain CIN2, stronger effect = lower value

Measured: normalized growth

NC[C@@H]1O[C@H](C23CC4CC(CC(C4)C2)C3)Cc2c1ccc(O)c2O
active: [3] 0.414 | [9] 0.599
inactive: [1] 0.954 | [2] 0.998 | S. cerevisiae deletion strains, locus YMR263W, strain SAP30, stronger effect = lower value 1 | [4] 0.995 | [5] 1.03 | [6] 1.03 | [7] 1.09 | [8] 1.01

CC12CCC3c4ccc(OCc5ccccc5)cc4CCC3C1C[C@@H](O)[C@@H]2O (some centres undefined)
active: S. cerevisiae deletion strains, locus YBR229C, strain ROT2, stronger effect = lower value 0.0599 | S. cerevisiae deletion strains, locus YCL029C, strain bik1, stronger effect = lower value 0.0651 | S. cerevisiae deletion strains, locus YDL035C, strain GPR1, stronger effect = lower value 0.1 | S. cerevisiae deletion strains, locus YDL074C, strain BRE1, stronger effect = lower value 0.0834 | S. cerevisiae deletion strains, locus YDL101C, strain DUN1, stronger effect = lower value 0.0689 | S. cerevisiae deletion strains, locus YDL134C, strain PPH21, stronger effect = lower value 0.055 | S. cerevisiae deletion strains, locus YDL185W, strain tfp1, stronger effect = lower value 0.058 | S. cerevisiae deletion strains, locus YDL192W, strain arf1, stronger effect = lower value 0.0627 | S. cerevisiae deletion strains, locus YDR101C, strain arx1, stronger effect = lower value 0.127 | [10] 0.355 | S. cerevisiae deletion strains, locus YDR162C, strain NBP2, stronger effect = lower value 0.0538 | S. cerevisiae deletion strains, locus YDR318W, strain mcm21, stronger effect = lower value 0.076 | S. cerevisiae deletion strains, locus YDR388W, stronger effect = lower value 0.066 | S. cerevisiae deletion strains, locus YDR502C, strain sam2, stronger effect = lower value 0.0938 | S. cerevisiae deletion strains, locus YEL061C, strain CIN8, stronger effect = lower value 0.0518 | S. cerevisiae deletion strains, locus YER110C, stronger effect = lower value 0.0937 | S. cerevisiae deletion strains, locus YER155C, strain BEM2, stronger effect = lower value 0.0637 | S. cerevisiae deletion strains, locus YER167W, strain BCK2, stronger effect = lower value 0.0557 | S. cerevisiae deletion strains, locus YGL078C, strain dbp3, stronger effect = lower value 0.106 | S. cerevisiae deletion strains, locus YGL086W, strain mad1, stronger effect = lower value 0.0655 | S. cerevisiae deletion strains, locus YGL248W, strain PDE1, stronger effect = lower value 0.0599 | S. cerevisiae deletion strains, locus YGR135W, strain pre9, stronger effect = lower value 0.265 | S. cerevisiae deletion strains, locus YGR252W, strain gcn5, stronger effect = lower value 0.133 | S. cerevisiae deletion strains, locus YHR030C, strain SLT2, stronger effect = lower value 0.0559 | S. cerevisiae deletion strains, locus YHR079C, strain IRE1 (second series), stronger effect = lower value 0.0829 | S. cerevisiae deletion strains, locus YHR094C, strain hxt1, stronger effect = lower value 0.0776 | S. cerevisiae deletion strains, locus YHR129C, strain ARP1, stronger effect = lower value 0.0606 | S. cerevisiae deletion strains, locus YHR200W, strain rpn10, stronger effect = lower value 0.0742 | S. cerevisiae deletion strains, locus YIL066C, strain RNR3, stronger effect = lower value 0.0563 | S. cerevisiae deletion strains, locus YIL073C, strain SPO22, stronger effect = lower value 0.112 | S. cerevisiae deletion strains, locus YIL125W, strain kgd1, stronger effect = lower value 0.0668 | S. cerevisiae deletion strains, locus YIR030C, strain dcg1, stronger effect = lower value 0.104 | S. cerevisiae deletion strains, locus YJL095W, strain BCK1, stronger effect = lower value 0.062 | S. cerevisiae deletion strains, locus YJL134W, strain LCB3, stronger effect = lower value 0.0681 | S. cerevisiae deletion strains, locus YJL168C, strain set2, stronger effect = lower value 0.0842 | S. cerevisiae deletion strains, locus YJL187C, strain SWE1 (second series), stronger effect = lower value 0.0613 | S. cerevisiae deletion strains, locus YJR043C, strain POL32, stronger effect = lower value 0.0826 | [11] 0.0841 | S. cerevisiae deletion strains, locus YKL009W, strain mrt4, stronger effect = lower value 0.0811 | S. cerevisiae deletion strains, locus YKL068W, stronger effect = lower value 0.187 | S. cerevisiae deletion strains, locus YKL085W, strain MDH1 (second series), stronger effect = lower value 0.068 | S. cerevisiae deletion strains, locus YKL085W, strain MDH1, stronger effect = lower value 0.068 | S. cerevisiae deletion strains, locus YKL190W, strain CNB1, stronger effect = lower value 0.0552 | S. cerevisiae deletion strains, locus YKR001C, strain vps1, stronger effect = lower value 0.062 | S. cerevisiae deletion strains, locus YLR039C, strain RIC1, stronger effect = lower value 0.0869 | S. cerevisiae deletion strains, locus YLR058C, strain SHM2, stronger effect = lower value 0.0598 | S. cerevisiae deletion strains, locus YLR102C, strain apc9, stronger effect = lower value 0.0693 | S. cerevisiae deletion strains, locus YLR262C, strain YPT6, stronger effect = lower value 0.103 | S. cerevisiae deletion strains, locus YLR268W, strain sec22, stronger effect = lower value 0.0915 | S. cerevisiae deletion strains, locus YLR330W, strain CHS5, stronger effect = lower value 0.0559 | S. cerevisiae deletion strains, locus YLR342W, strain FKS1 (second series), stronger effect = lower value 0.0702 | S. cerevisiae deletion strains, locus YLR371W, strain rom2, stronger effect = lower value 0.0664 | S. cerevisiae deletion strains, locus YLR418C, strain cdc73, stronger effect = lower value 0.101 | S. cerevisiae deletion strains, locus YML016C, strain PPZ1, stronger effect = lower value 0.0511 | S. cerevisiae deletion strains, locus YML032C, strain rad52, stronger effect = lower value 0.0688 | S. cerevisiae deletion strains, locus YML124C, strain tub3, stronger effect = lower value 0.117 | S. cerevisiae deletion strains, locus YMR078C, strain ctf18, stronger effect = lower value 0.0734 | S. cerevisiae deletion strains, locus YMR223W, strain ubp8, stronger effect = lower value 0.0801 | [3] 0.114 | S. cerevisiae deletion strains, locus YNL067W, strain RPL9B, stronger effect = lower value 0.093 | [4] 0.0726 | [12] 0.0573 | S. cerevisiae deletion strains, locus YNL233W, strain BNI4, stronger effect = lower value 0.0603 | S. cerevisiae deletion strains, locus YNL250W, strain rad50, stronger effect = lower value 0.0963 | S. cerevisiae deletion strains, locus YNL271C, strain bni1, stronger effect = lower value 0.129 | S. cerevisiae deletion strains, locus YNL298W, strain CLA4, stronger effect = lower value 0.0669 | S. cerevisiae deletion strains, locus YNL307C, strain MCK1, stronger effect = lower value 0.0674 | S. cerevisiae deletion strains, locus YNR052C, strain pop2, stronger effect = lower value 0.0752 | S. cerevisiae deletion strains, locus YOL006C, strain TOP1, stronger effect = lower value 0.114 | S. cerevisiae deletion strains, locus YOL012C, strain htz1 0.149 | S. cerevisiae deletion strains, locus YOL147C, strain pex11, stronger effect = lower value 0.0612 | S. cerevisiae deletion strains, locus YOR061W, strain CKA2, stronger effect = lower value 0.0522 | S. cerevisiae deletion strains, locus YOR069W, strain VPS5, stronger effect = lower value 0.0556 | S. cerevisiae deletion strains, locus YOR136W, strain idh2, stronger effect = lower value 0.077 | S. cerevisiae deletion strains, locus YOR144C, strain elg1, stronger effect = lower value 0.0719 | S. cerevisiae deletion strains, locus YOR184W, strain ser1, stronger effect = lower value 0.0768 | S. cerevisiae deletion strains, locus YOR316C, strain cot1, stronger effect = lower value 0.0738 | [9] 0.0696 | [13] 0.0593 | S. cerevisiae deletion strains, locus YPR119W, strain clb2, stronger effect = lower value 0.0659 | S. cerevisiae deletion strains, locus YPR141C, strain kar3, stronger effect = lower value 0.106 | S. cerevisiae deletion strains, locus YPR163C, strain tif3, stronger effect = lower value 0.0746 | S. cerevisiae deletion strains, locus YPR167C, strain met16, stronger effect = lower value 0.0654 | S. cerevisiae deletion strains, strain wtn01, stronger effect = lower value 0.107 | S. cerevisiae strains, strain wild type, stronger effect = lower value 0.0526
inactive: S. cerevisiae deletion strains, locus YBR021W, strain FUR4, stronger effect = lower value 0.995

COc1cc2c(cc1O)CC[C@@H]1[C@@H]2CC[C@]2(C)[C@@H](O)CC[C@@H]12
inactive: [1] 1.02 | S. cerevisiae deletion strains, locus YCL061C, strain MRC1 (second series), stronger effect = lower value 1 | [10] 0.964 | S. cerevisiae deletion strains, locus YDR363W, strain ESC2, stronger effect = lower value 1.02 | [2] 0.994 | S. cerevisiae deletion strains, locus YGR078C, strain PAC10, stronger effect = lower value 1 | [11] 1.03 | [12] 0.936 | [5] 1.01 | [6] 1.03 | [7] 1.03 | [8] 0.982 | [13] 0.996
